Measured values taken from PubChem BioAssay AID1159580 (chemical genetic matrix, 2015).
Screen size: about 5,500 compounds; about 2,000 (36%) were called active. Not shown: some 18% with an inconclusive outcome. No stated cut-off is given here; in the data, active means normalized growth mostly below about 0.91 (no sharp cut-off); inconclusive means no clear call, values can overlap the other calls; inactive means mostly above about 0.92. This is one part of the list.

Experiment: chemical genetic growth profiling, strain panel (AID 1159580);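 further: tested at 20 µM; growth read once vehicle control cultures reached saturation at 30 °C; 1 = growth at the plate median or of vehicle wells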
Conditions: S. cerevisiae deletion strains, growth OD

Measured: normalized growth

C[N+](C)(C)CC=O
inactive: locus YAL040C, strain CLN3, stronger effect = lower value 0.989 | locus YDR150W, strain NUM1, stronger effect = lower value 1.01 | locus YDR363W, strain ESC2, stronger effect = lower value 0.979 | locus YER002W, strain NOP16, stronger effect = lower value 0.989 | locus YGR078C, strain PAC10, stronger effect = lower value 1.01 | locus YJR075W, strain HOC1, stronger effect = lower value 0.999 | locus YNL128W, strain TEP1, stronger effect = lower value 0.981 | locus YNL175C, strain NOP13, stronger effect = lower value 1 | locus YNL197C, strain WHI3, stronger effect = lower value 1.04 | locus YNL224C, strain SQS1, stronger effect = lower value 0.993 | locus YNL322C, strain KRE1, stronger effect = lower value 0.994 | locus YOR083W, strain WHI5 (second series), stronger effect = lower value 1.06 | locus YPL055C, strain LGE1, stronger effect = lower value 1.03
